Data from PubChem BioAssay (EPA / NIEHS).
Records with an inconclusive call do not appear. Active and inactive are the calls of the source. The calls were made as follows: active = hit-call score of the fitted dose curve at least 0.9, where 1 is the maximum; inconclusive = response in the unintended direction; inactive = score below 0.9.

experiment: ACEA_ER_AUC_viability: ACEA Biosciences xCELLigence Real-Time Cell Analysis on Estrogen Receptor Agonism for Viability (AID 2283782);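 also: hit means loss of impedance signal meaning reduced cell growth or viability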
Method in brief: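 Read-out: real-time electrical impedance (RT-CES) area under curve, loss of signal taken as reduced viability, normalized to DMSO baseline. T-47D cells, charcoal-stripped serum medium, compounds up to 100 uM final, continuous exposure, 80 h.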

| Structure (SMILES) | outcome | AC50 |
| --- | --- | --- |
| CCCCCCCCCCOC(C)=O | inactive | – |
| O=P(O)(O)Oc1ccccc1 | – | 50 µM (active) |
| Cc1c(C)c([N+](=O)[O-])c(C(C)(C)C)c([N+](=O)[O-])c1C | inactive | – |
| CC(=O)C=CC1C(C)=CCC(C)C1(C)C (stereo not given) | inactive | – |
| CC(C)=CC1CC(C)CCO1 (stereo not given) | inactive | – |
| C=CC(C)(CCC=C(C)C)OC(=O)CC(C)C (stereo not given) | inactive | – |
| OCCc1ccncc1 | inactive | – |
| CCCCCCC(O)CO (stereo not given) | – | 40 µM (active) |
| CCCC(C)CCC(C)=O (stereo not given) | inactive | – |
| CCCCCC(C)O (stereo not given) | inactive | – |
| CC(=O)Oc1ccc(C)cc1 | inactive | – |
| CCCCCCCCCCC=CC#N | – | 50 µM (active) |
| COC(=O)c1ccccc1OC | – | 50 µM (active) |
| CCC(C)(C)C1CCCCC1OC(C)=O (stereo not given) | inactive | – |
| Cc1cc(C)c(C)c(C)c1 | inactive | – |
| COC(=O)/C=C\C(=O)O | inactive | – |
| CC/C=C\CCOC(=O)CCCCC | inactive | – |
| CCCOC(=O)CCCCC(=O)OCCC | – | 50 µM (active) |

| Structure (SMILES) | outcome | AC50 |
| --- | --- | --- |
| CCCC(=O)OCc1ccccc1 | inactive | – |
| C=C(C)c1cccc(C(C)(C)N=C=O)c1 | inactive | – |
| C=C[C@](C)(O)CC[C@@H]1[C@@]2(C)CCCC(C)(C)[C@@H]2CC[C@@]1(C)O | – | 37.6 µM (active) |
| O=C1CC2CC1C1CCCC21 (stereo not given) | inactive | – |
| Nc1cccc(C(F)(F)F)c1 | inactive | – |
| O=C1CCC(=O)N1Cl | inactive | – |
| CC(C)C1=CC2=CC[C@@H]3[C@](C)(CCC[C@@]3(C)C(=O)O)[C@H]2CC1 | inactive | – |
| Cc1ccc([N+](=O)[O-])cc1S(=O)(=O)O | inactive | – |
| O=c1n(CCO)c(=O)n(CCO)c(=O)n1CCO | inactive | – |
| Nc1ccc(N=Nc2ccccc2)c(N)n1 | inactive | – |
| C=C(C)[C@@H]1CCC2=CCC[C@@H](C)[C@]2(C)C1 | – | 77.6 µM (active) |
| CC(C)CCCC(C)CC=O (stereo not given) | inactive | – |
| CCN(Cc1cccc(S(=O)(=O)O)c1)c1ccc(C(=C2C=CC(=[N+](CC)Cc3cccc(S(=O)(=O)[O-])c3)C=C2)c2ccccc2)cc1 | inactive | – |
| CC(CC=O)c1ccccc1 (stereo not given) | – | 50 µM (active) |
| COCCOCCOCCOCCOC | inactive | – |
| CC(C)=CCC/C(C)=C\C#N | inactive | – |
| CCCCCCCCCCCCCCCC(=O)OCC | inactive | – |
